PubChem BioAssay (NCI)
This is part of a sample that, as a whole, favours compounds with a hit. Of some 83,000 tested, about 20% had one in any assay.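 Activity criterion: percent growth below 10, measured after cells in 96-well plates were exposed to a single compound concentration for 48 hours.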 Unmarked numbers belong to inactive results. Activity calls are given as the source filed them.

Experiments:
Assay in all cases: NCI-60 one-dose screen, 48 h (100 = growth as untreated, 0 = no growth, -100 = all killed)
T-47D breast = details: 10 µM unless noted
BT-549 breast = details: 10 µM unless noted
MDA-MB-435 melanoma = details: 10 µM unless noted
SW-620 colon = details: 10 µM unless noted
MCF7 breast = details: 10 µM unless noted
HCT-116 colon = details: 10 µM unless noted
HCC-2998 colon = details: 10 µM
KM12 colon = details: 10 µM unless noted

| Structure (SMILES) | growth (T-47D breast) | growth (BT-549 breast) | growth (MDA-MB-435 melanoma) | growth (SW-620 colon) | growth (MCF7 breast) | growth (HCT-116 colon) | growth (HCC-2998 colon) | growth (KM12 colon) |
| --- | --- | --- | --- | --- | --- | --- | --- | --- |
| Cc1cc(Oc2ccccc2)ccc1Nc1ncnc2ccc(-c3cnc(Cl)c(NS(C)(=O)=O)c3)cc12 | -22.4% (active) | -0.502% (active) | 17.9% | 38.8% | 9.35% (active) | 22.9% | 25.7% | 34.5% |
| C#Cc1cccc(Nc2ncnc3cc(OC)c(OCCCCCCC(=O)NO)cc23)c1 | -24.4% (active) | -7.81% (active) | -28.1% (active) | -22.6% (active) | 8.28% (active) | -27.4% (active) | -53.5% (active) | 5.62% (active) |
| CC(=Nc1ccccc1)C1=C(O)C(Cc2ccccc2)NC1=O (stereo not drawn) | 67.6% | 13.9% | -27.3% (active) | 19.3% | 9.54% (active) | 2.49% (active) | -20.6% (active) | -46.3% (active) |
| Nc1nc(Nc2ccccc2)c(C=Nc2ccccc2)c(=O)[nH]1 | 81.4% | 75.1% | 94.7% | 98.4% | 92.5% | 85.1% | 99.3% | 98.6% |
| C[C@@H](Oc1cc(-c2cnn(C3CCNCC3)c2)cnc1N)c1c(Cl)ccc(F)c1Cl | -65.8% (active) | -42.3% (active) | -90.6% (active) | -59.9% (active) | -66.1% (active) | -73.1% (active) | -73.2% (active) | -61.2% (active) |
| CNS(=O)(=O)Nc1nccc(Cc2c(C)c3ccc(Oc4ncccn4)cc3oc2=O)c1F | 60.1% | 68.6% | 37.1% | 29% | 79.2% | 19.2% | 1.07% (active) | 26.1% |
| Cn1cnc2c(F)c(Nc3ccc(Br)cc3F)c(C(=O)NOCCO)cc21 | 81.9% | 81.7% | 32.5% | 21% | 87.3% | 19% | 0.38% (active) | 27.5% |
| Cc1cc2c3c(cccc3c1)C(=O)c1ccccc1-2 | 92.1% | 95.3% | 103% | 94.7% | 82% | 96.1% | 98.2% | 93.3% |
| O=C(Cn1c(=O)ccn(CCCCCCCCOc2ccc(Br)cc2)c1=O)Nc1ccc(Oc2ccc(Cl)cc2)cc1 | 37.8% | 54.1% | 65.6% | 73% | 41.3% | 46.5% | 75.5% | 61.7% |
| C=C1C(=O)O[C@H]2[C@H]1CC/C(Cn1cc(-c3cc(C)c(C)cc3C)nn1)=C\CC[C@@]1(C)O[C@@H]21 | -46.8% (active) | -66.1% (active) | -56.3% (active) | -79.2% (active) | -62.3% (active) | -87.4% (active) | -91.7% (active) | 14.1% |
| Cc1[nH]c(/C=C2\C(=O)Nc3ccc(F)cc32)c(C)c1C(=O)NC[C@H](O)CN1CCOCC1 | 59.5% | 37.8% | 18.6% | 11.8% | 38.4% | 10.7% | 41% | 5.33% (active) |
| Nc1ncnc2c1ccn2-c1cccc(NC(=O)c2ccc(N3CCOCC3)c(C(F)(F)F)c2)c1 | 32.2% | 57.5% | 53.7% | 66.5% | 67.1% | 24.9% | 62.6% | 31% |
| COc1cnc2c(c1)C(=O)c1c-2n(CCCN2CCC(O)CC2)c(=O)c2cc(Cl)ccc12 | 42.8% | 46.9% | 76.1% | -32.1% (active) | 0.872% (active) | -60% (active) | 51.5% | 45% |
| CN1CCN(Cc2ccc(NC(=O)c3[nH]ncc3Nc3ncnc4sc5c(c34)CCCC5)cc2)CC1 | 9.76% (active) | -20.7% (active) | -89% (active) | -52% (active) | -67.2% (active) | -96% (active) | -74.9% (active) | -64.3% (active) |
| CC(C)Nc1cc(-c2c[nH]c(C(=O)N[C@H](CO)c3cccc(Cl)c3)c2)c(Cl)cn1 | 34.7% | 57.3% | 21.7% | 20.6% | 27.9% | 15.7% | -10.9% (active) | 18.7% |
| NC1=Nc2ccccc2N(O)N1 | 87.1% | 95% | 106% | 105% | 94.2% | 93.3% | 91.3% | 104% |

| Structure (SMILES) | growth (T-47D breast) | growth (BT-549 breast) | growth (MDA-MB-435 melanoma) | growth (SW-620 colon) | growth (MCF7 breast) | growth (HCT-116 colon) | growth (HCC-2998 colon) | growth (KM12 colon) |
| --- | --- | --- | --- | --- | --- | --- | --- | --- |
| CCN(CC)C(=O)C[N+](C)(C)CCOC(c1ccccc1)c1ccccc1 | 105% | 99.3% | 93.2% | 111% | 93.4% | 99.4% | 93% | 102% |
| Cc1cnc(NC(=O)Nc2cc(Br)c(C)cc2OC[C@@H]2CNCCO2)cn1 | -46.5% (active) | 23.6% | -36.2% (active) | 20.8% | 2% (active) | 10.4% | 12% | 15% |
| CCc1nc2ccc(Cc3ccc(C(=O)NO)cc3)cc2c(=O)n1CCc1ccccc1 | -7.19% (active) | -31.2% (active) | -73.7% (active) | -27.2% (active) | 4.69% (active) | -55% (active) | -74.8% (active) | -58.9% (active) |
| CCCC(=O)OCC1OC(n2cnc3c(=S)nc[nH]c32)C(OC(=O)CCC)C1OC(=O)CCC (stereo not drawn) | 36.5% | 45.5% | 38% | 38.1% | 24.2% | 35.9% | 2.11% (active) | 43.3% |
| COc1cnc2c(c1)C(=O)c1c-2n(CCCNC2=NCCS2)c(=O)c2cc(Cl)ccc12 | 32.9% | 41.6% | 7.73% (active) | -79.3% (active) | -74.9% (active) | -87.8% (active) | -35.6% (active) | -63.2% (active) |
| CCc1cc2c(c3ccc(C(=O)CBr)cc13)CCCC2 | 71.2% | 80.3% | 107% | 111% | 93.1% | 102% | 103% | 103% |
| Cc1cc(N2CCCC2)nc(N(CCCNc2ccnc3cc(Cl)ccc23)Cc2ccc3c(c2)OCO3)n1 | -18.4% (active) | -14.1% (active) | -71.9% (active) | -27% (active) | -12.8% (active) | -22.9% (active) | -52.4% (active) | 19.1% |
| Cc1cc(O)cc(-c2c(-c3ccnc(-c4cccnc4)c3)cnn2C)c1 | 29.3% | 75.1% | 61.9% | 83.4% | 43.5% | 71.9% | 88.2% | 68.6% |
| O=c1sn(-c2cccc3ccccc23)c(=O)n1Cc1ccccc1 | 91.5% | 110% | 104% | 110% | 103% | 88.1% | 110% | 104% |
| O=C(NC1CCNCC1)c1[nH]ncc1NC(=O)c1c(Cl)cccc1Cl | -3.82% (active) | 7.37% (active) | -43.3% (active) | 6.16% (active) | 3.78% (active) | 4.77% (active) | -2.4% (active) | 8.2% (active) |
| CC1(/C=N/NC(N)=S)NC(=O)NC1=O (stereo not drawn) | 79.5% | 105% | 107% | 106% | 94.8% | 98.4% | 118% | 104% |
| O=C(NCCO)Nc1ccc(-c2nc(N3CCOCC3)c3cccn3n2)cc1 | -32.6% (active) | -5.61% (active) | -6.22% (active) | 22.3% | 7.74% (active) | 20.4% | 24% | 14.7% |
| CN(C)C[C@@H]1CCn2cc(c3ccccc32)C2=C(C(=O)NC2=O)c2cn(c3ccccc23)CCO1 | 21.2% | -3.62% (active) | 20.2% | -57.6% (active) | -58.8% (active) | -69.4% (active) | 22% | 3.55% (active) |
| Cc1c(CN2CCN(C(=O)[C@H](C)O)CC2)sc2c(N3CCOCC3)nc(-c3cnc(N)nc3)nc12 | -38% (active) | -3.06% (active) | -9.11% (active) | 7.94% (active) | 1.68% (active) | 5.47% (active) | 0.359% (active) | 6.74% (active) |
| Cc1cc(C(=O)NOCCO)c(Nc2ccc(I)cc2F)n(C)c1=O | 103% | 85.7% | 35.4% | 24.8% | 94.7% | 15.2% | -16.6% (active) | 28.4% |
